KAT2A inh = blocks human GCN5L2 histone acetyltransferase. Q92830. GCN5L2 HAT assay, ThioGlo1 CoA-SH fluorescence. Potency, µM (top dose mostly 58.9 µM), for inactives: at the top dose activity change, negative = inhibition, actives largely listed as inhibitors. hit rate 0.21% among 390,000; also: potency is read from the fitted curve at half-maximal effect; % is scaled to controls: 0 for no effect and ±100 for the full control effect
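Titration-based screen in which CoA formation is detected via maleimide probe ThioGlo1 (50uM) turning fluorescent on thiol reaction; substrates H3(1-25) 75uM and acetyl-CoA 70uM, GCN5L2 20nM, 20 min incubation at room temperature.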
HP1b binding inh = blocks HP1-beta chromodomain binding to methylated histone tails | P83916 | AlphaScreen HP1-beta / biotin-H3K9me3 peptide binding | Potency, µM (titrated, usually from 114 µM), for the others: top-dose activity change, negative = inhibition, actives largely listed as inhibitors | hit rate 0.56% among 390,000 | AID 540317; also: potency is read from the fitted curve at half-maximal effect; nearly all actives have a fitted effect of over 70% in size
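HP1-beta protein (50 nM final) preincubated 30 min at room temperature with biotinylated H3(1-18)K9me3 peptide (50 nM) in PBS pH 7.4, 0.01% Tween-20, then compound added for 30 min. AlphaScreen streptavidin donor/nickel chelate acceptor beads (10 ug/mL final), 30 min dark, luminescence read.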
BAZ2B inh = BAZ2B (human) inhibition | AlphaScreen BAZ2B-H3K14Ac peptide displacement | Potency, µM (doses to about 114 µM), for the others: top-dose activity change, negative = inhibition, hits mostly inhibitors | hit rate 4.4% among 360,000; also: potency is read from the fitted curve at half-maximal effect; % is scaled to controls: 0 for no effect and ±100 for the full control effect; nearly all actives have a fitted effect of over 60% in size
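BAZ2B 50 nM plus b-H3(5-23)K14Ac 50 nM, PBS pH 7.4/0.01% Tween-20, 30 min RT; compound added (max 110 uM), 30 min RT; streptavidin donor/Ni-chelate acceptor beads 10 ug/mL final, 20 min dark; AlphaScreen read.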
PLK1 PBD inh = blocks phosphopeptide binding to human PLK1 polo-box domain; P53350; Plk1 PBD binding of FITC phosphopeptide, fluorescence polarization; Potency, µM, for inactives: max response, negative = inhibition, actives largely listed as inhibitors; hit rate 2.8% among 360,000; AID 720504; also: potency is read from the fitted curve at half-maximal effect; series mostly up to about 57 µM; % is scaled to controls: 0 for no effect and ±100 for the full control effect; nearly all actives have a fitted effect of over 65% in size
PI5P4Ka inh = blocks human PI5P4K alpha kinase activity; PI5P4Kalpha enzyme, ADP-Glo luminescence, 60 min; stronger effect = lower value; max response, %; hit rate 1.2% among 330,000; active = max response of -50% or lower; inconclusive = between -30% and -50%; inactive = -30% or higher; also: value at the top dose of about 77 µM; % is scaled to controls: 0 for no effect and ±100 for the full control effect
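PI5P4Kalpha ADP-Glo assay; 5 microM ATP final; 60 min RT reaction; HEPES pH 7.4/EGTA/CHAPS, 5% DMSO; controls lacking substrate or enzyme; luminescent end-point.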
JMJD2A Tudor = blocks the human JMJD2A Tudor domain. O75164. AlphaScreen JMJD2A-Tudor / H3K4me3 peptide binding. Potency, µM (top dose mostly 114 µM), for inactives: at the highest dose activity change, negative = inhibition, actives largely listed as inhibitors. hit rate 4.4% among 390,000; also: potency is read from the fitted curve at half-maximal effect; % is scaled to controls: 0 for no effect and ±100 for the full control effect; nearly all actives have a fitted effect of over 50% in size
Active calls of the source: *; u = inconclusive; x = no result shown; [ ] = remark or other dose. Only some compounds are listed: those with a hit (about 7% of all), similar ones and a draw of the others. Unless noted, calls follow the shape of the dose curve; as a rule, active = well fitted curve in the direction sought with a large enough effect; inconclusive = small, poorly fitted or top-dose-only effect, or another doubt; inactive = no such curve, though single readings can be large; an effect the other way counts as inactive or inconclusive.

SMILES | KAT2A inh | HP1b binding inh | BAZ2B inh | PLK1 PBD inh | PI5P4Ka inh | JMJD2A Tudor
CCc1sc(NC(=O)COC)nc1-c1ccccc1 | -6.6% | -21.6% | 3.4% | 17.8µM* | -2.7 | -10.1%
Cn1cccc1-c1nc2ccc(NC(=O)c3cccs3)cc2[nH]1 | -4.8% | 50.1µM* | 35.5µM* | -2.5% | -8.5 | 56.2µM*
Cn1nnnc1SCC1=C(C(=O)O)N2C(=O)C(NC(=O)C3CC3c3ccccc3)C2SC1 (centres undefined) | -7.8% | 15.5% | 70.8µM* | u | -1.1 | u
O=C(O)C(=O)Nc1ncn[nH]1 | x | x | x | 7.3% | -10.9 | x
O=C(Nc1nnc(-c2ccccc2)s1)c1cccc(S(=O)(=O)N2CCOCC2)c1 | -8.2% | 13.5% | -3.7% | -7.3% | -7.8 | 79.4µM*
O=c1c(-c2ccc(Cl)cc2)coc2c(CN3CCOCC3)c(O)ccc12 | -17.4% | -7.2% | x | 18.9µM* | -17.7 | 7.5%[11.4 µM]
O=C(Cc1cccs1)OCC(=O)c1ccco1 | -4.9% | u | u | u | u | 79.4µM*
C=CCNCCCOc1ccc(Cl)cc1Br | -6.5% | 4.2% | -33.8% | -3.7% | 9.9 | 10µM*
O=C1c2cccnc2C(=O)N1c1cccc([N+](=O)[O-])c1 | -4.5% | 32.0% | 56.2µM* | -15.1% | 3.5 | u
CN(Cc1ccco1)S(=O)(=O)c1cc(F)ccc1CN1C(=O)c2cccnc2C1=O | -2.2% | 42.8% | u | -1.1% | -7.2 | 12.8%
COc1ccc(Nc2c3c(nc4ccc(NC(=O)c5cc(Cl)ccc5OC)cc24)CCCC3)cc1OC | -2.5% | -22.3% | -26.0% | x | x | u
CCN(CC)C(=O)c1nn(-c2ccc(OC)cc2)c(=O)c2c(N)scc12 | x | x | x | x | x | 56.2µM*
CC(=O)C1=C(O)C(=O)N(c2ccc(Br)cn2)C1c1ccc(F)cc1 (centres undefined) | -7.2% | 20.1% | 56.2µM* | -16.2% | -2.1 | 1.12µM*
Cc1cccc(C2c3[nH]c4ccccc4c3CCN2C(=O)c2ocnc2C)n1 (centres undefined) | -4.4% | 5.8% | 79.4µM* | -9.0% | -1.1 | -31.9%
Cc1cc(=O)n2[nH]c(C(=O)O)nc2n1 | 1.0% | -26.9% | u | -9.6% | -9.3 | 8.91µM*
CC(C)(C)Cc1nnc(NC(=O)c2ccc3c(c2)OCO3)s1 | -9.7% | u | -14.6% | 15µM* | u | -19.2%
CCCCNC(=O)CC(C(=O)N1CCc2ccccc21)n1ccnc1 (centres undefined) | -9.5% | 31.8% | 3.4% | -8.2% | x | -12.2%
CCOC(=O)CC1=NN(c2ccccc2)C(=O)C1=c1sc(=C2SC(C)=C(C)N2CC)c(=O)n1CC | x | 15.0% | x | 6.3% | -2.5 | 11.3%
Cc1ccc(C)c(NC(=O)CCn2nc(C)c3c(C)n(-c4ccccc4)nc3c2=O)c1 | -13.1% | 14.0% | -8.4% | x | x | -2.1%
CCC(OC(=O)c1nsc(Cl)c1Cl)C(=O)NCC1CCCO1 (centres undefined) | -3.1% | 18.9% | 4.9% | -5.3% | -3.9 | -6.4%
COc1ccc(N2CC(C(=O)N/N=C/c3cccs3)CC2=O)cc1 (centres undefined) | -4.4% | 17.8% | -5.0% | 23.8µM* | 0.8 | -23.5%
CCCCn1c(N)c(N(CCOC)C(=O)c2cccc(S(=O)(=O)N(CC)c3ccccc3)c2)c(=O)[nH]c1=O | 1.6% | 12.2% | 9.8% | -7.4% | 7.9 | -20.0%
O=C(Cc1ccccc1)Nc1nnc(-c2ccco2)o1 | -5.5% | 19.7% | 28.2µM* | -11.5% | 4.3 | 44.7µM*
CCOC(=O)c1cc(-c2ccccc2)n(-c2cccc(C(=O)Nc3cccc(SC)c3)c2)c1C | -4.1% | 18.7% | -22.0% | x | x | -32.4%
CCOC(=O)C1(C)CCCN(C(=O)c2cc(C)on2)C1 (centres undefined) | x | x | x | 5.4% | 6.0 | x
SMILES | KAT2A inh | HP1b binding inh | BAZ2B inh | PLK1 PBD inh | PI5P4Ka inh | JMJD2A Tudor
O=C1NC(=S)S/C1=C\c1cc(Cl)cc(Cl)c1O | x | 44.7µM* | x | u | -58.1* | 39.8µM*
Cc1sc2nc(-c3cccnc3)[nH]c(=O)c2c1-c1ccccc1 | -13.6% | -11.8% | x | 11.9µM* | -12.8 | -17.2%
COc1ccc(N2CCN(CC(=O)NC(C)c3ccccc3)CC2)cc1 (centres undefined) | -9.9% | -0.5% | -2.9% | -19.5% | 4.1 | -14.4%
Cc1cccc(C)c1NC(=O)C1(C)CN(S(C)(=O)=O)CC(=O)N1CCOc1ccccc1 (centres undefined) | x | x | x | -1.6% | -11.5 | x
CN1CCN(C(=O)c2ccc3c(c2)N(Cc2ccc(C(F)(F)F)cc2)C(=O)c2ccccc2S3)CC1 | -3.8% | 4.4% | x | x | x | -35.7%
Cc1cccc2sc(NNC(=O)c3ccc(S(=O)(=O)N4CC(C)CC(C)C4)cc3)nc12 (centres undefined) | -18.1% | -16.5% | 8.91µM* | -7.8% | -2.6 | 22.4µM*
Cc1ccc(S(=O)(=O)NCc2ccco2)cc1C(N)=O | -1.5% | -8.7% | -6.1% | 26.7µM* | -8.4 | 25.1µM*
CCOc1cc(/C=C2\C(=N)N3N=C(C)SC3=NC2=O)ccc1OCCOc1cccc(OC)c1 | -18.9% | 39.6% | -27.1% | -0.4% | -2.8 | 3.0%
COCCNC(=S)NN(c1ccccc1)c1ccccc1 | -2.9% | -12.8% | -36.8% | 26.7µM* | -16.2 | -26.6%
Cc1ccc(N(C)S(=O)(=O)c2c(C)[nH]c(C)c2C(=O)N2CCCC2)cc1 | -3.3% | 77.3% | -21.5% | -13.7% | -0.6 | -12.2%
Cc1ccc(CN=Cc2[nH]c3ccc(Br)c(Cl)c3c2O)cc1 | -0.2% | 44.7µM* | u | -5.0% | x | 50.1µM*
CC(=O)Nc1sc2c(c1C#N)CCCC2 | x | 29.3% | 4.0% | -6.7% | 2.2 | -5.8%
Cc1ccc2occ(CC(=O)N(Cc3ccc(N(C)C)cc3)C3CCS(=O)(=O)C3)c2c1 (centres undefined) | -3.7% | -18.6% | 44.7µM* | x | x | u
CCOC(=O)CCCCC(=O)c1[nH]c(=O)[nH]c1CSc1nc2ccccc2[nH]1 | -3.7% | 21.4% | u | u | x | 79.4µM*
COc1ccccc1/C=C/C(=O)NCC(=O)N/N=C(/C)c1ccc(Cl)cc1 | -5.8% | 14.9%[57 µM] | -34.2% | 3.5% | -6.3 | -21.4%
CC(/C=N/NC(=O)Cc1cccn1C)=C\c1ccco1 | u | -2.2% | u | -2.9% | u | u
Cc1ccc2ccc(S(=O)(=O)NCc3ccco3)cc2c1 | -6.8% | 3.6% | -17.7% | -22.8% | -20.8 | -21.5%
OCCN(Cc1cccnc1)Cc1ccccn1 | x | 43.1% | x | -3.9% | 0.0 | 50.1µM*
CC(=O)NC(Cc1cccc(F)c1)C(=O)NC1CCN(C(=O)Nc2ccccc2)CC1 (centres undefined) | -1.0% | 9.2% | 0.4% | 10.2% | -9.6 | -18.0%
CCc1cccc(Nc2cc(C)nc3ncnn23)c1 | 0.1% | 9.5% | -3.2% | 23.8µM* | -7.3 | u
COc1cccc(C2CC(=O)Nc3c2c(=O)[nH]c2ncnn32)c1 (centres undefined) | -6.3% | 25.4% | -3.7% | 0.9% | 4.9 | 35.5µM*
O=C1C(Cl)=C(Nc2ccccc2O)C(=O)N1c1ccccc1 | -11.6% | u | u | 8.44µM* | x | 35.5µM*
